Each structure is given as a SMILES string. About 2,700 (4%) of roughly 68,000 compounds showed an effect of 50% or more. The sample holds strong results, similar compounds and a random draw of the others, so the mix is not that of the screen.

The subject of the assay is Plasmodium berghei. In words: Screen against P. berghei liver stage (PbLuc), transformed with Luciferase, at 2uM. The class given is functional, HepG2. The settings on record: tested at 2 uM.
`O=C(c1cnccn1)N1CCOC2(CCN(Cc3ccsc3)CC2)C1`: the INHIBITION was found to be -3.36%.
`Cc1cc(C(=O)N2CCCC2)ccc1NCc1nc(CC(C)C)no1`: the INHIBITION came out at 58.05%.
In the case of `Cc1cnc(C(=O)N2CCc3c(nc(-c4ccncc4)[nH]c3=O)C2)cn1`, the INHIBITION was 10.63%.
`CC(C)NC(=O)CCNC(=O)c1cc(F)ccc1NS(C)(=O)=O`: the INHIBITION came to -84.03%.
As to `Cc1nc(N2CCOCC2)nc2c1COCC21CCN(CC2CC2)C1` (stereo unspecified), the INHIBITION turned out to be -27.12%.
`COC(=O)c1cccc2nc([C@H]3CCN(CC(C)C)C3)oc12`: the INHIBITION came out at 53.46%.
In the case of `CC(C)Cc1cc(NC(=O)c2ccc3[nH]nnc3c2)n(C)n1`, the INHIBITION was found to be 50.61%.
On to `CCc1nnc2ccc(N3CCN(S(=O)(=O)c4ccc(C)s4)CC3)nn12`, for which the INHIBITION is recorded as -37.47%.
`CC(C)NC(=O)N1CCCCC1c1nnc2n1CCNC2` (stereo unspecified): the INHIBITION is given as -15.93%.
For `CN(C)c1ccnc(N2CCC(NCCOc3ccccc3)CC2)n1`, the INHIBITION is given as -55.42%.
For `CC(=O)N1CCN(c2ccc3ccc(C(=O)NC4CCCC4)cn23)CC1`, the INHIBITION is reported as -7.41%.
For the compound `N#Cc1cccc(N2CCC3(CCC(=O)N(CC4CCCO4)C3)CC2)n1` (stereo unspecified), the INHIBITION came out at -41.11%.
For `COc1nc2c(cc1C(=O)N1CC[C@H](CO)[C@@H](O)C1)CCC2`, the INHIBITION came to 49.02%.
For the compound `CCC(NC(=O)c1ccc2[nH]ccc2c1)C(=O)N1CCOCC1` (stereo unspecified), the INHIBITION was 5.98%.
Consider `Cc1nccn1-c1ccc(=O)n(CCNC(=O)c2cccs2)n1`, for which the INHIBITION is on record as -47.31%.
For `Cc1noc2nc(C3CCN(Cc4ccccn4)CC3)cc(C(F)F)c12`, the INHIBITION is listed as -32.4%.
For `O=C(NCc1cn2cccnc2n1)C1CC(=O)N(Cc2ccccn2)C1` (stereo unspecified) the value was 56.79%.
For `O=C1Nc2ccccc2CNC12CCN(CC1CCNC1)CC2` (stereo unspecified) the value was 21.69%; for `O=C(CCNc1ncccn1)N1CCN(c2nccs2)CC1`, 9.41%; for `CC(NC(=O)NCc1cccnc1N(C)C)c1ccc(F)cc1` (stereo unspecified), 59.21%.
For the compound `O=C(Cc1ccccn1)N1CCCC(c2nccn2CC2CCC2)C1` (stereo unspecified), the INHIBITION is on record as 54.47%.
In the case of `CN(C)c1cc2c(nn1)CCN(C(=O)C1Cc3ccccc3O1)C2` (stereo unspecified), the INHIBITION is reported as 11.24%.
With `NCC(c1ccc(Cl)cc1)N1CCc2sccc2C1` (stereo unspecified), the INHIBITION is recorded as -5.59%.
Turning to `Cc1cccc(CN2C[C@@H]3COC[C@]3(CNC(=O)C3CCC3)C2)c1`, the INHIBITION is reported as 55.92%.
On to `Cc1nnc(C(C)N(C)Cc2c(C)nn(-c3ccccc3C)c2C)o1` (stereo unspecified), for which the INHIBITION is reported as 29.39%.
As for `Cc1cccc(CN2CCc3[nH]nc(C(=O)N4CCNC(=O)C4)c3C2)n1`, the INHIBITION is recorded as 25.04%.
For `Nc1ncccc1CN1CCCn2nc(CCC(=O)NC3CC3)cc2C1` the value was 26.82%; for `CCCNc1ccc(C(=O)NCCc2cccc(OC)c2)cn1`, 19.09%.
Regarding `CC(C)[C@H]1CN(CCCO)C[C@@H]1NC(=O)CCS(C)(=O)=O`, the INHIBITION is 25.9%.
For `OC1(CN2CCC(Oc3cccc(C(F)(F)F)c3)CC2)CCNC1` (stereo unspecified), the INHIBITION worked out at -16.56%.
On to `CCc1cc(NCCC(F)(F)F)nc(N2CCOCC2)n1`, for which the INHIBITION is listed as 35.15%.
For `Cc1nc(CN2CCN(S(=O)(=O)N3CCCCC3)CC2)oc1C` the value was 54.44%; for `Cc1ccc2[nH]c(CN(C)c3cc(CCN)nc(C)n3)nc2c1`, -56.42%; for `CN(C)c1ccc(C(=O)N2CCCN(Cc3cscn3)CC2)nn1`, -11.33%.
In the case of `Cn1cnc2c(N3CCCC3)nc(C3CCN(CC4CC4)CC3)cc21`, the INHIBITION is reported as 25.94%.
For `Cc1nc(N2CCCCC2)ncc1-c1cc(=O)[nH]c(N2CCCC2)n1`, the INHIBITION is recorded as 17.48%.
`CO[C@@H]1CCN(Cc2cnn(C)c2)[C@@H]2CN(Cc3cccnc3)C[C@@H]21`: the INHIBITION is 51.05%.
Turning to `Cn1c(=O)[nH]c(=O)c2c1nc1n2CC(c2ccc(Cl)cc2)O1` (stereo unspecified), the INHIBITION was 13.01%.
As for `Cc1nc(COC[C@]23COC[C@H]2CN(Cc2ccoc2)C3)cs1`, the INHIBITION is recorded as 18.57%.
In the case of `CC(NC(=O)COc1ccccc1I)C1CC1` (stereo unspecified), the INHIBITION came to -3.87%.
For `Cc1nccn1C1CCCN(C(=O)c2cc3ccccc3[nH]2)C1` (stereo unspecified) the value was -43.41%; for `COCCNC1(c2ccc(Cl)cc2)CCOCC1`, 60.9%; for `COc1cccc2c1N(Cc1nc(C3CC3)no1)CCC2`, 64.22%.
As for `CN(C)[C@H]1CCCCN(C(=O)c2cccc(-c3cccc(F)c3)c2)C1`, the INHIBITION is listed as 36.79%.
For the compound `CC(CNC(=O)N1CCNC(=O)CC1)Cc1cccs1` (stereo unspecified), the INHIBITION worked out at 57.59%.
For `CCOCC(=O)N1C[C@H]2CCC[C@@]2(COC)C1` the value was 42.4%; for `COC(=O)c1ccc(NC(C)c2ccc3c(c2)CCC(=O)N3)nn1` (stereo unspecified), 34.22%; for `CNC(=O)CN1CC[C@H]2CN(C(=O)c3ccc(C)nc3)C[C@H]2C1`, 40.83%.
Turning to `Cc1ccnc(NC(=O)c2ccc(Cl)o2)c1`, the INHIBITION was 5.48%.
For the compound `c1cnc2nc(N3CCCC3c3nnc4n3CCCCC4)ccc2n1` (stereo unspecified), the INHIBITION is recorded as 2.06%.
For the compound `CN1CC2(CCN(C(=O)c3ccc4c(=O)n(C)cnc4c3)CC2)CC1=O`, the INHIBITION is reported as -7.68%.
For `COc1ccc(OCc2noc(CN(C)C3CCS(=O)(=O)C3)n2)cc1` (stereo unspecified) the value was 57.91%; for `Cc1cc(C2CCCN(C(=O)CCc3cscn3)C2)n[nH]1` (stereo unspecified), -0.13%; for `CCn1cc(NC(=O)NCC(c2cccc(F)c2)N(C)C)cn1` (stereo unspecified), -41.59%.
Consider `CCN(Cc1c(F)cccc1Cl)c1cc(C2CCNCC2)nc(C)n1`, for which the INHIBITION was determined as 23.76%.
For `COc1ccc(OC)c(C(C)NC(=O)Nc2nnc(C)s2)c1` (stereo unspecified), the INHIBITION was -10.7%.

The record behind these values is ChEMBL document CHEMBL4513216, “Probing the Open Global Health Chemical Diversity Library for Multistage-Active Starting Points for Next-Generation Antimalarials” (ACS Infect Dis, 2020).
